Measured values published in PubChem BioAssay (NCI).
Compounds without any hit were thinned out: in the full panel of roughly 83,000, 20% have a hit.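 Negative percent growth values reflect cell death: -40 means 40% of the cells present at the start died, and -100 means all died.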 Calls of active or inactive are those of the source. How the source made its calls: active means growth percent below 10; inactive means the rest.

The molecules below were run on SNB-19 CNS (assay: NCI-60 one-dose screen, 48 h (100 = growth as untreated, 0 = no growth, -100 = all killed)). Conditions: 10 µM unless noted.
For NC(N)=N/N=C(/c1ccccc1)c1ccc(N)cc1, the growth was 106% (inactive). In the case of N=C(N)c1ccc(-c2ccc(-c3ccc(Cl)cc3Cl)o2)cc1, the growth is reported as -1.88% (active). In the case of O=C(Oc1ccc[nH]c1=O)c1cc([N+](=O)[O-])cc([N+](=O)[O-])c1, the growth is reported as 114% (inactive). Clc1ccc(-c2nnc(Cn3ccnc3)o2)cc1 was tested, and the growth was 95.5% (inactive). With COc1cccc(CCC2CCCN(c3cc(C)nc(N)n3)C2)c1 (stereo not drawn) the growth was 23.8% (inactive). For O=C1Nc2ccccc2SC1C1SC(=S)N(Cc2ccccc2)C1=O (stereo not drawn), the growth was 107% (inactive). In the case of NC(=Nc1ccc(N)cc1)C(N)=Nc1ccc(N)cc1, the growth is reported as 102% (inactive). With OC(c1cccc(OCc2ccccc2)c1)c1nnc(-c2ccccc2)o1 (stereo not drawn) the growth was 99.4% (inactive). In the case of CN1CCN(c2ccc(Nc3ncc(Cl)c(NC[C@@H]4CCCO4)n3)cc2)CC1, the growth is reported as 53.9% (inactive). In the case of CC[C@]1(O)C[C@H]2CN(CCc3c([nH]c4ccccc34)[C@@](C(=O)OC)(c3cc4c(cc3OC)N(C=O)[C@H]3[C@@](O)(C(=O)OC)[C@H](OC(C)=O)[C@]5(CC)C=CCN6CC[C@]43[C@@H]65)C2)C1, the growth is reported as 10.1% (inactive). In the case of CCN(CC)CC(=O)Nc1cccc(C(=O)OC(C)C)c1, the growth is reported as 106% (inactive). In the case of Cc1cc(N(CCCNc2ccnc3cc(Cl)ccc23)Cc2ccccn2)nc(N2CCCC2)n1, the growth is reported as 91.2% (inactive). For O=C1CSC(c2ccccc2O)N1c1nnc(Cn2cnnc2)o1 (stereo not drawn), the growth was 90.4% (inactive). CC(=O)c1sc(-c2ccccc2)cc1N was tested, and the growth was 94.5% (inactive). With COc1ccc(-c2cc(-c3ccc(Nc4nc(Nc5ccccc5)nc(Nc5ccc(Cl)cc5)n4)cc3)nc(N)c2C#N)cc1 the growth was 71.9% (inactive). NS(=O)(=O)Oc1ccc(NC(=O)C23CC4CC(CC(C4)C2)C3)cc1Cl was tested, and the growth was 90.9% (inactive). COc1ccc(-c2nc3sccn3c2/C=C/C(=O)c2c[nH]c3ccccc23)cc1 was tested, and the growth was 92.2% (inactive). COc1ccc(C2=NC(=O)NC2c2ccc(OC)cc2)cc1 (stereo not drawn) was tested, and the growth was 58.5% (inactive). With N=c1ccn2c(n1)OC1C(O)C(CO)OC12 (stereo not drawn) the growth was 44% (inactive). For Cl.Fc1c[c-]c(-c2ccccn2)c(F)c1.[Pt].c1ccc(P(c2ccccc2)C([PH+](c2ccccc2)c2ccccc2)[PH+](c2ccccc2)c2ccccc2)cc1, the growth was 27.1% (inactive). For CCCn1nc(-c2ccccc2)c2c(-c3ccccc3)onc2c1=O, the growth was 77.2% (inactive). In the case of N#Cc1c(-c2ccccc2)nc(SCC2CO2)nc1N1CCOCC1 (stereo not drawn), the growth is reported as 60.9% (inactive). In the case of CCNCCNc1cc(-c2cccc(C(F)(F)F)c2)c(C#N)c2nc3ccccc3n12, the growth is reported as -20.3% (active). In the case of COc1ccc(Cn2cnc3cc(C(=O)Nc4cccc5ccccc45)ccc32)c(OC)c1, the growth is reported as 21.5% [30 µM] (inactive). CC(C)(C)N1CC(OC(N)=O)C1 was tested, and the growth was 106% (inactive). In the case of Cc1ccc(-n2nnc(C3=NCCc4c3[nH]c3ccc(Cl)cc43)c2C)cc1, the growth is reported as 83.3% (inactive).

The molecules below were run on U251 CNS in the same assay as above. Conditions: 10 µM unless noted.
With COc1ccc(/C=C2\COc3ccc(O)cc3C2=O)c(OC)c1 the growth was 50.3% (inactive). With COc1ccc(-c2cc(-c3ccc(Nc4nc(Nc5ccccc5)nc(Nc5ccc(Cl)cc5)n4)cc3)nc(N)n2)cc1 the growth was 24.7% (inactive). With Clc1ccc2c(NCCCN3CCN(c4nc(-n5ccnc5)nc5ccccc45)CC3)ccnc2c1 the growth was 97.2% (inactive). Cn1ncc2c(Nc3ccc(Br)cc3)nc(Nc3ccc(Br)cc3)nc21 was tested, and the growth was 33.4% (inactive). For OC(COc1cccc2ccccc12)CN1CCN(c2ccccc2)CC1 (stereo not drawn), the growth was 95.7% (inactive). O=c1[nH]c(=O)n(C2CC(O)C(CO)O2)cc1CO (stereo not drawn) was tested, and the growth was 2.98% (active). For COc1cc2oc(-c3cccc(C(=O)Nc4ccc(C#N)cc4)c3)cc(=O)c2c(O)c1OC, the growth was 61.3% (inactive). For C=C(Cl)COC(=O)C(C)(C)O, the growth was 100% (inactive). CC(C)(C)OC(=O)N1Cc2cc3ccccc3nc2C1CO (stereo not drawn) was tested, and the growth was 103% (inactive). In the case of COC1(CC[C@@H](C)COC2OC(CO)C(O)C(O)C2O)O[C@H]2C[C@H]3[C@@H]4CC=C5C[C@@H](OC6OC(CO)C(OC7OC(C)C(O)C(O)C7O)C(O)C6OC6OC(C)C(O)C(O)C6O)CC[C@]5(C)[C@H]4CC[C@]3(C)[C@H]2[C@@H]1C (stereo partly drawn), the growth is reported as -98.1% (active). For COc1cc(-c2cc(-c3ccc(Nc4nc(Nc5ccccc5)nc(Nc5ccc(Cl)cc5)n4)cc3)nc(N)n2)cc(OC)c1OC, the growth was 42.6% (inactive). In the case of CN(C)c1ccc(C#Cc2c(F)cccc2Cl)cc1, the growth is reported as 89.1% (inactive). In the case of NC(N)=N/N=C(/c1ccccc1)c1ccc(N)cc1, the growth is reported as 97.5% (inactive). For N=C(N)c1ccc(-c2ccc(-c3ccc(Cl)cc3Cl)o2)cc1, the growth was -59.4% (active). With O=C(Oc1ccc[nH]c1=O)c1cc([N+](=O)[O-])cc([N+](=O)[O-])c1 the growth was 109% (inactive). For Clc1ccc(-c2nnc(Cn3ccnc3)o2)cc1, the growth was 106% (inactive). In the case of COc1cccc(CCC2CCCN(c3cc(C)nc(N)n3)C2)c1 (stereo not drawn), the growth is reported as 15% (inactive). For O=C1Nc2ccccc2SC1C1SC(=S)N(Cc2ccccc2)C1=O (stereo not drawn), the growth was 98.3% (inactive). In the case of NC(=Nc1ccc(N)cc1)C(N)=Nc1ccc(N)cc1, the growth is reported as 101% (inactive). With OC(c1cccc(OCc2ccccc2)c1)c1nnc(-c2ccccc2)o1 (stereo not drawn) the growth was 96.7% (inactive). With CN1CCN(c2ccc(Nc3ncc(Cl)c(NC[C@@H]4CCCO4)n3)cc2)CC1 the growth was 32.5% (inactive). CCN(CC)CC(=O)Nc1cccc(C(=O)OC(C)C)c1 was tested, and the growth was 100% (inactive). In the case of Cc1cc(N(CCCNc2ccnc3cc(Cl)ccc23)Cc2ccccn2)nc(N2CCCC2)n1, the growth is reported as 74.8% (inactive). For O=C1CSC(c2ccccc2O)N1c1nnc(Cn2cnnc2)o1 (stereo not drawn), the growth was 79.7% (inactive). For CC(=O)c1sc(-c2ccccc2)cc1N, the growth was 82.7% (inactive). COc1ccc(-c2cc(-c3ccc(Nc4nc(Nc5ccccc5)nc(Nc5ccc(Cl)cc5)n4)cc3)nc(N)c2C#N)cc1 was tested, and the growth was -57.9% (active). For NS(=O)(=O)Oc1ccc(NC(=O)C23CC4CC(CC(C4)C2)C3)cc1Cl, the growth was 96% (inactive). With COc1ccc(-c2nc3sccn3c2/C=C/C(=O)c2c[nH]c3ccccc23)cc1 the growth was 46.2% (inactive). With COc1ccc(C2=NC(=O)NC2c2ccc(OC)cc2)cc1 (stereo not drawn) the growth was 74.6% (inactive). In the case of N=c1ccn2c(n1)OC1C(O)C(CO)OC12 (stereo not drawn), the growth is reported as 37.7% (inactive). With Cl.Fc1c[c-]c(-c2ccccn2)c(F)c1.[Pt].c1ccc(P(c2ccccc2)C([PH+](c2ccccc2)c2ccccc2)[PH+](c2ccccc2)c2ccccc2)cc1 the growth was 16.4% (inactive). For CCCn1nc(-c2ccccc2)c2c(-c3ccccc3)onc2c1=O, the growth was 72.9% (inactive). In the case of N#Cc1c(-c2ccccc2)nc(SCC2CO2)nc1N1CCOCC1 (stereo not drawn), the growth is reported as 75.3% (inactive). For CCNCCNc1cc(-c2cccc(C(F)(F)F)c2)c(C#N)c2nc3ccccc3n12, the growth was -88.7% (active). With COc1ccc(Cn2cnc3cc(C(=O)Nc4cccc5ccccc45)ccc32)c(OC)c1 the growth was 17.5% [30 µM] (inactive). In the case of CC(C)(C)N1CC(OC(N)=O)C1, the growth is reported as 101% (inactive). Cc1ccc(-n2nnc(C3=NCCc4c3[nH]c3ccc(Cl)cc43)c2C)cc1 was tested, and the growth was 80% (inactive).
